# In PubChem BioAssay (NCI):
# “And” between values parts separate entries of the source, which are not always exact repeats. Identical values can stand only once. About 83,000 compounds went through this panel and 20% of them were active in at least one assay; those are over-represented in the sample as a whole.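 Plates (96-well) were seeded with cells, treated with compound at one concentration, and incubated for 48 hours before percent growth was determined.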 The source made the active and inactive calls. Rule for the calls: active = growth percent below 10; inactive = the rest.
# Legend:
# Assay in all cases: NCI-60 one-dose screen, 48 h (100 = growth as untreated, 0 = no growth, -100 = all killed)
# Conditions in all cases: 10 µM unless noted
# [1] = test system: NCI-H23 lung
# [2] = test system: NCI-H226 lung
# [3] = test system: NCI-H322M lung
# [4] = test system: HOP-62 NSCLC
# [5] = test system: HOP-92 NSCLC
# [6] = test system: NCI-H522 lung
# [7] = test system: A549/ATCC NSCLC
# [8] = test system: 786-0 renal
# [9] = test system: COLO 205 colon
# [10] = test system: NCI-H460 lung
Compound,growth [1],growth [2],growth [3],growth [4],growth [5],growth [6],growth [7],growth [8],growth [9],growth [10]
O=C1C2=C(C(=O)c3ccccc31)C(O)(S(=O)(=O)O)C(O)(S(=O)(=O)O)C1N=CC=CC21 (stereo not given),31.8% (inactive) and 20.8% (inactive),57% (inactive) and 68.1% (inactive),44.8% (inactive) and 16.8% (inactive),42.1% (inactive) and 41.9% (inactive),-2.69% (active),24.8% (inactive) and -11.8% (active),35.8% (inactive) and 22.1% (inactive),32.7% (inactive) and 20.3% (inactive),50.3% (inactive),–
Cn1c(SSc2ccc(-c3cccnc3)n2C)ccc1-c1cccnc1,99.8% (inactive) and 111% (inactive),108% (inactive) and 105% (inactive),106% (inactive) and 95.5% (inactive),117% (inactive) and 118% (inactive),79% (inactive) and 101% (inactive),62% (inactive) and 81.9% (inactive),–,120% (inactive) and 112% (inactive),116% (inactive) and 102% (inactive),101% (inactive) and 65.9% (inactive)
CCOC(=O)C(CNc1ccccc1)C(=O)OCC,100% (inactive),95.2% (inactive),105% (inactive),90.1% (inactive),85.6% (inactive),–,–,100% (inactive),106% (inactive),103% (inactive)
O=c1c2ccccc2nc2n1Cc1nc3ccccc3c(=O)n1C2,92.2% (inactive) and 100% (inactive),89.5% (inactive) and 97.8% (inactive),97.8% (inactive) and 102% (inactive),114% (inactive) and 105% (inactive),95.3% (inactive) and 114% (inactive),89.9% (inactive) and 93.3% (inactive),–,103% (inactive) and 104% (inactive),111% (inactive) and 130% (inactive),95.1% (inactive) and 101% (inactive)
O=[N+]([O-])c1ccc2nc3c4ccccc4c4ccccc4c3nc2c1,81.8% (inactive),41.5% (inactive),92.6% (inactive),90% (inactive),61% (inactive),67.2% (inactive),–,88.6% (inactive),71.4% (inactive),68.4% (inactive)
N#CC(C#N)=C/C=C/c1cccc([N+](=O)[O-])c1,19.4% (inactive) and -19.3% (active),21.8% (inactive) and -24.7% (active),59.9% (inactive) and 26.4% (inactive),-4.35% (active) and -23.7% (active),23.3% (inactive),-55.5% (active) and -70.5% (active),34.1% (inactive) and 10.2% (inactive),26.2% (inactive) and -22.1% (active),1.24% (active) and -26.8% (active),–
Cc1ncsc1CCO,96% (inactive) and 94.8% (inactive),95.8% (inactive) and 103% (inactive),126% (inactive) and 89.4% (inactive),103% (inactive) and 106% (inactive),91.2% (inactive) and 97.8% (inactive),94.5% (inactive) and 85.9% (inactive),96.2% (inactive) and 92.5% (inactive),105% (inactive) and 96.9% (inactive),118% (inactive) and 116% (inactive),–
CCC(O)c1ccccc1 (stereo not given),112% (inactive) and 113% (inactive),96.1% (inactive) and 109% (inactive),114% (inactive) and 105% (inactive),87.2% (inactive) and 109% (inactive),117% (inactive) and 91.6% (inactive),101% (inactive) and 86.4% (inactive),–,94.6% (inactive) and 106% (inactive),128% (inactive) and 111% (inactive),106% (inactive) and 104% (inactive)
Cc1ccc(S(=O)(=O)Nc2ccc3cc([N+](=O)[O-])ccc3c2[N+](=O)[O-])cc1,65.7% (inactive) and 92.6% (inactive),67.6% (inactive) and 95.5% (inactive),93% (inactive) and 93.1% (inactive),92.7% (inactive) and 95% (inactive),27.9% (inactive) and -8.68% (active),54.6% (inactive) and 85.3% (inactive),77.7% (inactive) and 91.2% (inactive),72.2% (inactive) and 85.9% (inactive),106% (inactive) and 96.6% (inactive),–
CN(C)c1ccc(C(Cc2ccc3ccccc3n2)Cc2ccc3ccccc3n2)cc1,38.6% (inactive) and 65.5% (inactive),61.4% (inactive) and 71.9% (inactive),66.9% (inactive) and 86% (inactive),70.9% (inactive) and 84.4% (inactive),-4.12% (active) and 50.7% (inactive),45.3% (inactive) and 90.3% (inactive),45% (inactive) and 91.1% (inactive),31.4% (inactive) and 90.9% (inactive),43.5% (inactive),–
S=C1SCN(Cc2ccccc2)CN1Cc1ccccc1,81.2% (inactive),88.8% (inactive),–,100% (inactive),37.3% (inactive),21.5% (inactive),93.7% (inactive),49.8% (inactive),78.1% (inactive),95.5% (inactive)
COc1cc(NS(C)(=O)=O)ccc1Nc1c2ccccc2nc2c(C)cccc12,-8.23% (active) and 1.07% (active),-57.6% (active) and -44.9% (active),–,-17.9% (active) and -32.5% (active),-17.9% (active),-14.2% (active),-62.9% (active),-41.9% (active) and -40.4% (active),7.98% (active) and 0.541% (active),-36.3% (active) and -9.34% (active)
CC(C)N=c1cc2n(-c3ccc(Cl)cc3)c3ccccc3nc-2cc1Nc1ccc(Cl)cc1,-15.1% (active) and -62% (active) and -35.6% (active),35.8% (inactive) and 20.1% (inactive) and -21.7% (active),26.9% (inactive) and -13.2% (active) and -0.542% (active),55.8% (inactive) and 73.1% (inactive) and 42.9% (inactive),-2.5% (active) and -0.497% (active),9.58% (active) and -31.8% (active),20.2% (inactive) and 43.3% (inactive) and 16.1% (inactive),24.7% (inactive) and 9.68% (active) and -18.8% (active),-7.57% (active) and -28.7% (active),–
CNC(=O)c1cc(Oc2ccc(NC(=O)Nc3ccc(Cl)c(C(F)(F)F)c3)cc2)ccn1,-10.2% (active) and -19.9% (active),-17.8% (active) and -23.1% (active),-2.52% (active) and 18.3% (inactive),5.13% (active) and 22.5% (inactive),-22.9% (active) and -30.7% (active),-18.5% (active) and -38.9% (active),–,16.2% (inactive) and 15.5% (inactive),-46% (active) and -24.7% (active),–
O=C(Nc1ccc([N+](=O)[O-])cc1Cl)c1cc(Cl)ccc1O,-37.1% (active) and -43.6% (active),-11.4% (active) and -4.59% (active),-0.032% (active) and -21.1% (active),4.95% (active) and 9.98% (active),-24.7% (active) and -11.7% (active),-34.6% (active) and -12.1% (active),2.95% (active) and 18.5% (inactive),-34.7% (active) and -36.2% (active),-65.9% (active) and -43.8% (active),–
CC(=O)c1ccc2c(c1)N(CCCN1CCN(CCO)CC1)c1ccccc1S2,98.1% (inactive) and 55.9% (inactive),84.5% (inactive) and 68.2% (inactive),98.8% (inactive) and 46.9% (inactive),90.7% (inactive) and 43.1% (inactive),-3.7% (active),67.3% (inactive) and 35.3% (inactive),45.5% (inactive),85.9% (inactive) and -18.4% (active),134% (inactive) and -82.8% (active),–
O=C(CCc1ccc(O)cc1)N/N=C/c1cc(Br)ccc1O,61.4% (inactive),95.1% (inactive),–,62.7% (inactive),80.7% (inactive),77.5% (inactive),47.6% (inactive),42% (inactive),92% (inactive),29.7% (inactive)
O=C(Oc1cccc(OC(=O)c2ccccc2)c1)c1ccccc1,94.6% (inactive) and 106% (inactive),102% (inactive) and 100% (inactive),–,90.5% (inactive) and 90% (inactive),73.7% (inactive) and 88.5% (inactive),108% (inactive),57.7% (inactive) and 98.9% (inactive),90% (inactive) and 95.8% (inactive),101% (inactive) and 104% (inactive),107% (inactive) and 94.2% (inactive)
